# Data from the supplement of paper PMC6555819.
# Tests used:
# Test in all cases: PBM binding z-score (relative to random genomic background probes); higher = stronger binding; sequences stand for … in GC…GCGATTGACAGCGTAGAATGAAGG
# [1] = system: FXR:RXRa (NR concentration 270 nM, RXRa partner concentration 90 nM)
# Outline: (§1)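 Random background probes are the reference for binding z-scores. These scores derive from regression-normalized fluorescence on custom Agilent 4×180K protein-binding microarrays incubated 1 h with ligand-free nuclear receptor dimers. Binding was detected with antibodies against each partner (one per run).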
# [2] = system: LXRa:RXRa (NR concentration 270 nM, RXRa partner concentration 90 nM)
# Outline: as §1
# [3] = system: LXRa homodimer (NR concentration 270 nM)
# Outline: as §1
# [4] = system: LXRb:RXRa (NR concentration 270 nM, RXRa partner concentration 90 nM)
# Outline: as §1
# [5] = system: LXRb homodimer (NR concentration 270 nM)
# Outline: as §1
# [6] = system: PPARa:RXRa (NR concentration 270 nM, RXRa partner concentration 90 nM)
# Outline: as §1
# [7] = system: PPARg:RXRa (NR concentration 180 nM, RXRa partner concentration 90 nM)
# Outline: as §1
# [8] = system: PPARg:RXRa 270nM:90nM, anti-RXR (NR concentration 270 nM, RXRa partner concentration 90 nM)
# Outline: as §1
# [9] = system: PPARg:RXRa 30nM:10nM, anti-RXR (NR concentration 30 nM, RXRa partner concentration 10 nM)
# Outline: as §1
# [10] = system: PPARg:RXRa 90nM:30nM, anti-RXR (NR concentration 90 nM, RXRa partner concentration 30 nM)
# Outline: as §1
Sequence,PBM binding z-score [1],PBM binding z-score [2],PBM binding z-score [3],PBM binding z-score [4],PBM binding z-score [5],PBM binding z-score [6],PBM binding z-score [7],PBM binding z-score [8],PBM binding z-score [9],PBM binding z-score [10]
ACTAGCAGGCCAAATTTGGGTCACTCAAACAAAG,0.491,0.315,-0.377,0.947,-0.562,2.99,1.62,1.84,0.0732,1.04
GAAACAGGGTCAGCTAGAGGCCAGAGTATGGAAA,5.08,2.78,-0.301,2.7,-0.705,4.97,4.24,3.85,0.859,2.72
CCTAACGGGTCAAGGTTATAGCACGGGTGGTACG,4.72,3.16,0.175,2.46,0.225,4.48,3.41,3.67,1.21,2.39
CCTAGCAGGTCAATCTGGGTCACTCAAGGCTTGA,5.49,6.27,1.3,4.34,0.627,4.97,4.83,5.3,2.13,4.43
ACTAGTTGGTCAGCTGAGGACACACACAATTCGG,1.67,-0.161,-0.165,0.0976,0.0569,0.0805,0.997,-0.202,-0.228,-0.243
GCGACTGGGGCAAAGCAGGTGACCATAAGGTTGG,-0.334,-0.7,-0.835,-0.574,-1.48,1.09,0.993,1.27,-0.349,0.239
TTACCAAGGTGAAAGGTCGTAGATGCACGCCTTG,3.65,3.02,-0.241,2.66,-0.86,5.51,8.66,8.09,7.58,8.56
CTCGAAAGGTCGGTTGAGGAGAGTATACGGATAA,1.93,1.38,-0.296,1.13,0.0344,2.25,0.367,1.09,0.298,0.525
GCGACTGGGGCAAAGCAGGATACCATAAGGTTGG,0.421,-0.82,-0.556,-0.347,-0.952,0.75,1.31,1.03,-0.094,0.712
TCTGCTAGGTCAACGATGGTCAGCAAATCTGCTA,3.33,2.48,-0.168,1.69,-0.321,3.27,2.79,3.15,2.13,2.56
AGAATGAGGGTAAGATCAGGGAAACAGAATACAT,0.539,0.166,0.147,0.566,0.276,0.918,0.981,0.698,0.455,0.409
